Results taken from the supplement of paper PMC8047044.
Several values for one entry are separate records, joined by “and”; a condition that tells them apart may be missing. Equal values may be shown once. Where a name gives a salt, the structure may show the parent alone.

Columns and labels:
[1] = system: Neuro-2a; assay: neurite formation score, plate-normalized to DMSO control mean 5.04 (score (0-8 scale)); higher = more or longer neurites; details: 1 µM
Method: (§1)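 Neuro-2a mouse neuroblastoma cells in PLL-coated 96-well plates were pre-treated for 1 h in DMEM(+) with each kinase inhibitor at 1 µM, then switched to serum-free DMEM(-) with inhibitor to induce neurite outgrowth and fixed about 2-3 h later. Three blinded observers scored neurite formation from 0 (no neurites) to 8 (long neurites on almost all cells).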

[2] = system: Neuro-2a; assay: as above; details: 0.1 µM
Method: as §1, with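 “at 0.1” for “at 1”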

| SMILES | neurite formation score [1] | neurite formation score [2] |
| --- | --- | --- |
| O=c1cc(N2CCOCC2)oc2c(-c3ccccc3)cccc12 | 5.24 | 4.21 |
| N#CCNC(=O)c1ccc(-c2ccnc(Nc3ccc(N4CCOCC4)cc3)n2)cc1 [CYT387 sulfate salt] | 4.69 | 4.92 |
| COc1cc(F)c(F)c(Nc2ccc(I)cc2F)c1NS(=O)(=O)C1(C[C@H](O)CO)CC1 [Refametinib] | 4.14 | 3.42 |
| Cc1nc(Nc2ncc(C(=O)Nc3c(C)cccc3Cl)s2)cc(N2CCN(CCO)CC2)n1 | 1.57 | 2.38 |
| O=C1NCCCc2c1oc1ccc(O)cc21 | 5.29 | 4.58 |
| COc1cc(Nc2c(C#N)cnc3cc(OCCCN4CCN(C)CC4)c(OC)cc23)c(Cl)cc1Cl [Bosutinib (SKI-606)] | 4.57 | 2.71 |
| O=C(O)c1ccc(-c2c[nH]c3ncc(-c4ccccc4)cc23)cc1C1CCCC1 | 5.29 | 3.92 |
| CNC(=O)c1cc(Oc2ccc(NC(=O)Nc3ccc(Cl)c(C(F)(F)F)c3)c(F)c2)ccn1 [Regorafenib] | 5.24 | 4.88 |
| COc1cc2c(Oc3ccc4[nH]c(C)cc4c3F)ncnc2cc1OCCCN1CCCC1 [Cediranib (AZD217)] | 3.91 | 4.71 |
| Nc1nc(Nc2ccc(S(N)(=O)=O)cc2)nn1C(=O)c1c(F)cccc1F | 5.02 | 5.58 |
| CN(C)C/C=C/C(=O)Nc1cc2c(Nc3ccc(F)c(Cl)c3)ncnc2cc1O[C@H]1CCOC1 [Afatinib (BIBW2992)] | 3.57 | 4.54 |
| CN(c1ncccc1CNc1nc(Nc2ccc3c(c2)CC(=O)N3)ncc1C(F)(F)F)S(C)(=O)=O | 1.57 and 4.24 | 3.54 and 4.88 |
